Our source for the max response and Potency values is PubChem BioAssay (NCATS).

Values joined by “and” are separate entries in the source; they are usually repeats but may differ in a detail not shown here. Identical values can stand only once. Inconclusive results are not listed. Active and inactive are the calls of the source. Unless noted, calls come from the whole dose curve; as a rule, active = well fitted curve in the direction sought with a large enough effect; inconclusive = small, poorly fitted or top-dose-only effect, or another doubt; inactive = no such curve, though single readings can be large; an effect the other way counts as inactive or inconclusive.
Note: % of control where 0% means no effect.

Sequence of Peroxisome proliferator-activated receptor alpha (Homo sapiens) (Q07869 whole entry, looked up, the tested form may be a part): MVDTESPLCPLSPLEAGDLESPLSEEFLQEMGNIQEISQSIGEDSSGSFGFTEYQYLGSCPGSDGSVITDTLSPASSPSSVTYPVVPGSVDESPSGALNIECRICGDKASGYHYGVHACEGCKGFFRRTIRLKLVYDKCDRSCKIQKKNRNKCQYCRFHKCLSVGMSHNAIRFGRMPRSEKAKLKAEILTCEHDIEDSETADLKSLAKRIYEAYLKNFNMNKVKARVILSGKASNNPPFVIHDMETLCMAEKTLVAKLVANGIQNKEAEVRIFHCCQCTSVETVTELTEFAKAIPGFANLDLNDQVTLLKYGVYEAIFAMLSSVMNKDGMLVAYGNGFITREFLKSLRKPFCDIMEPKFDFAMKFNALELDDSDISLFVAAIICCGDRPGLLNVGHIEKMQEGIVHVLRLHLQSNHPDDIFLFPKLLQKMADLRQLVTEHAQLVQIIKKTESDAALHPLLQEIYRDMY

The first assay addresses Peroxisome proliferator-activated receptor alpha (Homo sapiens) (UniProt Q07869). Kind of assay: qHTS assay for small molecule agonists of the peroxisome proliferator-activated receptor alpha (PPARalpha) signaling pathway (AID 651778). The settings on record: PathHunter PPARalpha complementation, chemiluminescence, 6 h; max response: hits give high values. An outline of the steps: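 Enzyme-fragment complementation assay in which ligand-bound PPARalpha translocates and forms an active enzyme that generates chemiluminescence. Cells were plated overnight, exposed to compound for 6 hr at 37 C, and then given detection reagent for 60 min at room temperature.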
As for `O=S(=O)(c1ccc(O)cc1)c1ccc(O)cc1`, the max response is -4.37% (inactive).
Consider `COc1ccc(O)c(C(C)(C)C)c1`, for which the max response was 1.63% (inactive).
The same measure, in the same setting: under `O=[N+]([O-])c1ccc(Oc2ccc(C(F)(F)F)cc2[N+](=O)[O-])cc1` stands -0.519% (inactive); under `CN(C)P(=O)(N(C)C)N(C)C`, 0.0783% (inactive); under `CCOc1ccc(C(C)(C)COCc2cccc(Oc3ccccc3)c2)cc1`, -1.64% (inactive).
Same read-out and setting: under `O=c1[nH]c2ccccc2c(=O)o1` stands -3.96% (inactive); under `COc1ccc(C(O)(c2cncnc2)C2CC2)cc1` (stereo not drawn), -2.81% (inactive); under `CN(C)c1nc(=O)n(C2CCCCC2)c(=O)n1C`, 0.605% (inactive).
Same read-out and setting: under `C=CC1(C)OC(=O)N(c2cc(Cl)cc(Cl)c2)C1=O` (stereo not drawn) stands -2.56% (inactive); under `COC(=O)c1ccccc1CS(=O)(=O)NC(=O)Nc1nc(OC)cc(OC)n1`, -0.343% (inactive).
`CCC[CH2][Sn]([CH2]CCC)([O]C(C)=O)[O]C(C)=O`: the max response was -2.27% (inactive).
Still for that read-out and setting: the result for `O=P(O)(O)CCCl` reads 0.775% (inactive) and -1.46% (inactive); that for `CCOP(=O)(NC(C)C)Oc1ccc(S(C)=O)c(C)c1` (stereo not drawn), -2.3% (inactive); that for `COP(=S)(OC)Oc1nc(Cl)c(Cl)cc1Cl`, -0.488% (inactive).
Same read-out and setting: the result for `CCOP(=O)(O)C(N)=O` reads -1.31% (inactive); that for `Clc1ccc(C(Cl)(Cl)Cl)cc1`, -0.649% (inactive); that for `CCOC1Oc2ccc(OS(C)(=O)=O)cc2C1(C)C` (stereo not drawn), -0.11% (inactive).
Same read-out and setting: under `COCc1cnc(C2=NC(C)(C(C)C)C(=O)N2)c(C(=O)O)c1` (stereo not drawn) stands 0.0113% (inactive); under `Clc1ccc([C@]2(Cn3cncn3)C[C@H](Br)CO2)c(Cl)c1`, -0.439% (inactive) and 5.59% (inactive); under `CCNc1nc(NC(C)(C)C)nc(SC)n1`, 1.46% (inactive).
For the compound `CCCCC(CC)COC(=O)Cl` (stereo not drawn), the max response was -1.56% (inactive).
`CC1CCCCC1NC(=O)Nc1ccccc1` (stereo not drawn): the max response is -0.607% (inactive).
Still for that read-out and setting: under `CCOP(=S)(OCC)SCC(=O)NC(C)C` stands -4.11% (inactive); under `CCOc1nc(NC)nc(NC(=O)NS(=O)(=O)c2ccccc2C(=O)OC)n1`, -5.58% (inactive).
Turning to `C/C(=N\NC(=O)Nc1cc(F)cc(F)c1)c1ncccc1C(=O)O`, the max response is 0.136% (inactive) and -0.453% (inactive).
Regarding `C=CCC1=C(C)[C@@H](OC(=O)[C@@H]2[C@@H](C=C(C)C)C2(C)C)CC1=O`, the max response was 2.33% (inactive).
Same read-out and setting: under `CCC(C)n1c(=O)[nH]c(C)c(Br)c1=O` (stereo not drawn) stands -0.488% (inactive); under `COP(=S)(OC)Oc1ccc([N+](=O)[O-])c(C)c1`, -4.6% (inactive); under `CCN(CC)C(=O)C(C)Oc1cccc2ccccc12` (stereo not drawn), 0.442% (inactive).
The same measure, in the same setting: under `CCCCC(CC)C(=O)Cl` (stereo not drawn) stands -0.947% (inactive); under `CC(Oc1cc(Cl)c(Cl)cc1Cl)C(=O)O` (stereo not drawn), -0.109% (inactive); under `Cc1c(F)c(F)c(COC(=O)C2C(/C=C(\Cl)C(F)(F)F)C2(C)C)c(F)c1F` (stereo not drawn), -0.765% (inactive).
On the same count and under the same terms, under `Nc1ccc([N+](=O)[O-])cc1Cl` stands -5.45% (inactive).
As to `CNC(=O)Oc1ccc(N(C)C)c(C)c1`, the max response is -2.96% (inactive).

Test system in another assay: not listed separately
Kind of assay: qHTS assay for small molecule agonists of the antioxidant response element (ARE) signaling pathway measured by Nrf2-dependant transcriptional activity (AID 720636; active = well fitted curve in the direction sought with a large enough effect in the repeat runs; an effect the other way counts as inactive or inconclusive;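 note: HepG2 cells with an ARE-driven luciferase reporter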). To be noted: ARE-luc HepG2, Nrf2 luciferase reporter, 16 h; series mostly up to 92.4 µM. An outline of the steps:
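ONE-Glo luminescence, read 30 min after reagent addition at room temperature, reflected ARE reporter activity in HepG2 cells that had been incubated with compound for 16 hr at 37 C in 1% dialyzed FBS.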
On to `O=S(=O)(c1ccc(O)cc1)c1ccc(O)cc1`, for which the Potency entry was “inactive”.
Take `COc1ccc(O)c(C(C)(C)C)c1`: the Potency entry was “inactive”.
For the compound `CN(C)P(=O)(N(C)C)N(C)C`, the Potency entry is “inactive”.
On the same count and under the same terms, the result for `CCOc1ccc(C(C)(C)COCc2cccc(Oc3ccccc3)c2)cc1` reads “inactive”.
On to `O=c1[nH]c2ccccc2c(=O)o1`, for which the Potency entry is “inactive”.
For `CN(C)c1nc(=O)n(C2CCCCC2)c(=O)n1C`, the Potency entry was “inactive”.
Same read-out and setting: the result for `C=CC1(C)OC(=O)N(c2cc(Cl)cc(Cl)c2)C1=O` (stereo not drawn) reads “inactive”; that for `COC(=O)c1ccccc1CS(=O)(=O)NC(=O)Nc1nc(OC)cc(OC)n1`, “inactive”.
The same measure, in the same setting: the result for `O=P(O)(O)CCCl` reads “inactive”; that for `CCCCN(CC)C(=O)SCCC`, “inactive”.
With `NS(=O)(=O)C(F)(F)C(F)(F)C(F)(F)C(F)(F)C(F)(F)C(F)(F)C(F)(F)C(F)(F)F`, the Potency result was “inactive”.
Take `CCOP(=O)(NC(C)C)Oc1ccc(S(C)=O)c(C)c1` (stereo not drawn): the Potency result was “inactive”.
The same measure, in the same setting: under `COP(=S)(OC)Oc1nc(Cl)c(Cl)cc1Cl` stands “inactive”.
The same measure, in the same setting: the result for `CCOP(=O)(O)C(N)=O` reads “inactive”; that for `COC(=O)c1ccccc1S(=O)(=O)NC(=O)N(C)c1nc(C)nc(OC)n1`, “inactive”.
On the same count and under the same terms, the result for `COCc1cnc(C2=NC(C)(C(C)C)C(=O)N2)c(C(=O)O)c1` (stereo not drawn) reads “inactive”; that for `Clc1ccc([C@]2(Cn3cncn3)C[C@H](Br)CO2)c(Cl)c1`, “inactive”.
As to `CCNc1nc(NC(C)(C)C)nc(SC)n1`, the Potency result was “inactive”.
The same measure, in the same setting: under `CCCCC(CC)COC(=O)Cl` (stereo not drawn) stands “inactive”; under `CCOP(=S)(OCC)SCC(=O)NC(C)C`, “inactive”; under `C/C(=N\NC(=O)Nc1cc(F)cc(F)c1)c1ncccc1C(=O)O`, “inactive”.
On the same count and under the same terms, under `C=CCC1=C(C)[C@@H](OC(=O)[C@@H]2[C@@H](C=C(C)C)C2(C)C)CC1=O` stands “inactive”; under `C=CC(=O)OCCCCCC(C)C`, “inactive”.
Same read-out and setting: the result for `CCC(C)n1c(=O)[nH]c(C)c(Br)c1=O` (stereo not drawn) reads “inactive”.
For the compound `COP(=S)(OC)Oc1ccc([N+](=O)[O-])c(C)c1`, the Potency result was “inactive”.
Still for that read-out and setting: under `CCCCC(CC)C(=O)Cl` (stereo not drawn) stands “inactive”; under `Cc1c(F)c(F)c(COC(=O)C2C(/C=C(\Cl)C(F)(F)F)C2(C)C)c(F)c1F` (stereo not drawn), “inactive”; under `Nc1ccc([N+](=O)[O-])cc1Cl`, “inactive”.
Still for that read-out and setting: under `CNC(=O)Oc1ccc(N(C)C)c(C)c1` stands “inactive”.
